The values below come from PubChem BioAssay (NCI).

Among the test systems are NCI-H23 lung; NCI-H226 lung; NCI-H322M lung; NCI-H460 lung; HOP-92 NSCLC; NCI-H522 lung; A549/ATCC NSCLC; 786-0 renal; COLO 205 colon.
Experiment in all cases: NCI-60 one-dose screen, 48 h (100 = growth as untreated, 0 = no growth, -100 = all killed)
Common to all, as to conditions: 10 µM unless noted

The panel holds about 83,000 compounds, 20% with a hit somewhere; the sample as a whole holds those more often.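 Assay: single dose, 48 h. Readout: percent growth (0 = no net growth; negative = cell death). Active: <10.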 Unmarked numbers belong to inactive results. The source made the active and inactive calls.

Regarding `CC/C=C\C/C=C\C[C@H]1C/C=C2/C(=O)C=C[C@H]2C/C=C\CCC(=O)O1`, the growth is 7.93% (active) with NCI-H23 lung; -5.58% (active) in the assay with NCI-H226 lung; 53.1% in the assay with NCI-H322M lung; -5.43% (active) in the assay on NCI-H460 lung; -10% (active) with HOP-92 NSCLC; -56% (active) in the assay with NCI-H522 lung. Also, the growth in the assay on A549/ATCC NSCLC is 25.2%; with 786-0 renal it was -6.65% (active); in the assay on COLO 205 colon, -32.4% (active).
Take `O=C(O)c1cn(C2CC2)c2cc(N3CCN(S(=O)(=O)c4ccc(Cl)c(Cl)c4)CC3)c(F)cc2c1=O`: the growth with NCI-H23 lung is 1.76% (active); in the assay on NCI-H226 lung, 41.4%; with NCI-H322M lung it was 21.3%; with NCI-H460 lung it was 5.77% (active); in the assay with HOP-92 NSCLC, 12.2%; in the assay with NCI-H522 lung, -21.4% (active). Further, the growth with A549/ATCC NSCLC was 6.02% (active); in the assay on 786-0 renal, 27.8%; in the assay on COLO 205 colon it was -68.4% (active).
In the case of `Cc1ccccc1C(=O)c1ccccc1C(=O)O`, the growth with NCI-H23 lung was 100%; in the assay with NCI-H226 lung it was 110%; in the assay on NCI-H322M lung, 108%; in the assay with NCI-H460 lung, 111%; with HOP-92 NSCLC, 105%; with NCI-H522 lung, 102%. In addition, the growth in the assay on A549/ATCC NSCLC is 103%; in the assay with 786-0 renal, 97.9%; in the assay with COLO 205 colon it was 115%.
Turning to `CN(C)C1CCC(NC2=CC(=O)C=CC2=O)CC1` (stereo not drawn), the growth in the assay on NCI-H23 lung is 110%; in the assay with NCI-H226 lung, 116%; in the assay with NCI-H322M lung, 102%; in the assay on NCI-H460 lung, 109%; in the assay on HOP-92 NSCLC, 118%; in the assay on NCI-H522 lung it was 90.2%. For the same compound, the growth with A549/ATCC NSCLC was 106%; in the assay with 786-0 renal, 121%; with COLO 205 colon it was 128%.
Take `Cn1c(C(N)=O)cc2c1-c1nc(NC3CCCCC3)ncc1CCC2`: the growth in the assay on NCI-H23 lung is 93.7%; with NCI-H226 lung it was 70.9%; in the assay on NCI-H322M lung, 110%; in the assay on NCI-H460 lung, 94.3%; with HOP-92 NSCLC it was 6.02% (active); in the assay with NCI-H522 lung it was 94.9%. In addition, the growth in the assay on A549/ATCC NSCLC was 92.2%; in the assay with 786-0 renal it was 91.2%; in the assay with COLO 205 colon, 113%.
For `C/C1=C\CCC2(C)OC2CC2CCC(C)(O)C(CC1)C2(C)C` (stereo not drawn), the growth is 99% in the assay with NCI-H23 lung; 107% in the assay on NCI-H226 lung; 96.5% in the assay with NCI-H322M lung; 106% with NCI-H460 lung; -16.4% (active) in the assay on HOP-92 NSCLC; 88% in the assay with NCI-H522 lung. The values for the growth in the assay on A549/ATCC NSCLC, in the assay with 786-0 renal and with COLO 205 colon were 98%, 98.9% and 109%, respectively.
`COc1ccc(NC(=O)/N=c2\oc3c(OC)cccc3cc2-c2cc3ccccc3[nH]2)cc1`: the growth in the assay with NCI-H23 lung was 53.2%; with NCI-H226 lung it was 67.7%; in the assay on NCI-H322M lung it was 74%; with NCI-H460 lung, 49.4%; with HOP-92 NSCLC, -9.99% (active); in the assay on NCI-H522 lung it was 76.3%. Further, the growth in the assay with A549/ATCC NSCLC is 55.7%; with 786-0 renal, 10.7%; in the assay with COLO 205 colon, 97.8%.
